Activity calls are given as the source filed them.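 How the source made its calls, unless noted: active means visually confirmed hit in the image check and inhibition above 20%; inconclusive means visually confirmed hit but inhibition not above 20%; inactive means no visual hit in the image check.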

Our source for the nuclei count, inhibition of aggregation and inhibition values is PubChem BioAssay.

The first assay in a line: reduction of polyQ htt aggregates in cells – imaging, exon1htt(103Q)mCFP cells, high-content imaging, primary screen (AID 483;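 active means visual image review flags a hit and inhibition of aggregation exceeds 20%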;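 further: compound exposure lasted 3 days before fixation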;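 on nuclei count: percent of the per-plate median nuclei count of sample wells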). Conditions: exon1htt(103Q)mCFP cell line, aggregate imaging, at 2 µM; inhibition of aggregation: stronger effect = higher value; nuclei count: measured here: cell count, toxicity.
As to `COCCNc1nc(C(C)(C)C)nc2c1nnn2Cc1ccccc1Cl`, the nuclei count amounted to 106% and the inhibition of aggregation is 1% (inactive).

Turning to `CNC(=O)CSc1nnc(-c2cc(C)cc(C)c2)o1`, the inhibition of aggregation is 0.4% (inactive) and the nuclei count was 123%.

Take `CC(C(=O)c1ccccc1)n1cnc2ccccc2c1=O` (stereo not given): the nuclei count was found to be 93% and the inhibition of aggregation is 17.6% (inactive).

Take `COC(=O)COc1ccc(C(=O)OC)cc1`: the inhibition of aggregation was 9.9% (inactive) and the nuclei count turned out to be 100%.

Regarding `CC(C)(C)OC(=O)N1CCN(c2ccc(NC(=O)c3cc4ccccc4oc3=O)cc2)CC1`, the inhibition of aggregation is -4.1% (inactive) and the nuclei count was determined as 110%.

In the case of `CCOC(=O)C1=C(Cn2cnc3ccccc32)NC(=O)NC1c1cc(C)ccc1C` (stereo not given), the inhibition of aggregation is -15.4% (inactive) and the nuclei count amounted to 106%.

For the molecule `COc1cc(OC)cc(C(=O)NCCN2CCOCC2)c1`, the inhibition of aggregation was -0.4% (inactive) and the nuclei count worked out at 94.3%.

Consider `CC1=C(C(=O)OCCOC(C)C)C(c2cc3c(cc2Br)OCO3)C2=C(CCCC2=O)N1` (stereo not given), for which the inhibition of aggregation was 8.5% (inactive) and the nuclei count amounted to 41.8%.

As for `Cn1c(=O)c2ccccc2n(Cc2ccccc2F)c1=O`, the inhibition of aggregation is 8.7% (inactive) and the nuclei count amounted to 74.6%.

`COc1ccc(-c2noc(CCC(=O)Nc3nc4ccccc4s3)n2)cc1`: the inhibition of aggregation is 21.7% (inactive) and the nuclei count came to 50.7%.

On to `Cc1cc(C)n(Cc2nc3ccccc3n2C)n1`, for which the nuclei count was found to be 100% and the inhibition of aggregation was 4% (inactive).

As for `COC(=O)c1ccccc1NC(=O)C1CCCCC1C(=O)O` (stereo not given), the nuclei count was 98.8% and the inhibition of aggregation was 15.8% (inactive).

Turning to `COc1ccc(OC)c(NC(=O)CCN2CCN(c3ccccc3F)CC2)c1`, the nuclei count amounted to 81.2% and the inhibition of aggregation was 10.6% (inactive).

As to `COc1ccc(-c2cn3c(C)c(C(=O)Nc4cc(NC(C)=O)ccc4OC)sc3n2)cc1`, the nuclei count came to 59% and the inhibition of aggregation is -40.3% (inactive).

On to `COc1ccc(-n2nnc3c(=O)n(C/C=C/c4ccccc4)cnc32)cc1`, for which the inhibition of aggregation is -19% (inactive) and the nuclei count turned out to be 102%.

`Cc1ccc(S(=O)(=O)N2CCCC2C(=O)n2nc(C)cc2C)cc1` (stereo not given): the inhibition of aggregation was 15.8% (inactive) and the nuclei count stood at 86.2%.

For `CCOC(=O)c1cnc(-n2nc(C)cc2C)nc1Nc1ccc(N(C)C)cc1`, the inhibition of aggregation is 30.6% (inactive) and the nuclei count worked out at 84%.

For `Cc1ccc(S(=O)(=O)N2CCOCC2)cc1C(=O)Nc1ccccn1`, the nuclei count came out at 106% and the inhibition of aggregation is -23.1% (inactive).

In the case of `COC(=O)c1ccc(CNC(=O)COc2ccccc2Br)o1`, the inhibition of aggregation was -7.2% (inactive) and the nuclei count came out at 110%.

`Cc1cc2oc(=O)cc(CN3CCCCC3)c2cc1C(C)C`: the inhibition of aggregation is -20.2% (inactive) and the nuclei count stood at 91.1%.

Consider `Cc1ccc(N2CC(C(=O)Nc3nnc(C)s3)CC2=O)cc1` (stereo not given), for which the nuclei count came to 95.6% and the inhibition of aggregation is -10.8% (inactive).

Consider `Cc1ccc(-c2[nH]nc3c2C(c2ccc(OC(=O)N4CCOCC4)cc2)C(C#N)=C(N)O3)cc1` (stereo not given), for which the inhibition of aggregation is 0.2% (inactive) and the nuclei count worked out at 97.7%.

As for `COc1cccc(NC(=O)COc2ccccc2C(N)=O)c1`, the inhibition of aggregation is 19.1% (inactive) and the nuclei count amounted to 83.6%.

`CCSc1nc(O)c(CC)c(=O)n1C(C)CC` (stereo not given): the inhibition of aggregation was -3.7% (inactive) and the nuclei count was determined as 112%.

Consider `O=C(NCC(=O)N(CCc1ccccc1)C(C(=O)NC1CCCC1)c1cccnc1)c1ccco1` (stereo not given), for which the inhibition of aggregation was 2.2% (inactive) and the nuclei count was determined as 108%.

With `CCCn1cnc2c(c1=O)c1nc3ccccc3nc1n2Cc1ccccc1OC`, the inhibition of aggregation is 4.9% (inactive) and the nuclei count worked out at 95%.

Take `CCn1nnc(NC(=O)c2cc3ccccc3o2)n1`: the inhibition of aggregation was 7.1% (inactive) and the nuclei count was found to be 87.2%.

For the molecule `c1ccc(-c2cn3cccnc3n2)cc1`, the nuclei count is 92.7% and the inhibition of aggregation was 12.5% (inactive).

Consider `COc1ccccc1-n1cnc(N)c1C(C)=O`, for which the nuclei count is 105% and the inhibition of aggregation is -12.9% (inactive).

Consider `CCOC(=O)C1CCCN(C(=O)c2ccc3c(=O)n(CCOC)c(=S)[nH]c3c2)C1` (stereo not given), for which the nuclei count is 81.3% and the inhibition of aggregation was -2.5% (inactive).

On to `COc1ccc(C2C(C#N)=C(C)NC3=C2C(=O)CC(C)(C)C3)c(OC)c1` (stereo not given), for which the nuclei count amounted to 70.9% and the inhibition of aggregation is 19.6% (inactive).

For the molecule `O=C(CN1C(=O)NC(Cc2ccccc2)C1=O)Nc1ccccc1` (stereo not given), the nuclei count was 59.4% and the inhibition of aggregation was 8.9% (inactive).

As to `COC(=O)c1ccccc1NC(=O)Cn1c(-c2nonc2N)nc2ccccc21`, the inhibition of aggregation was -2.5% (inactive) and the nuclei count stood at 1.9%.

`CCCc1cc(=O)n2[nH]c(-c3ccc(Br)cc3)cc2n1`: the nuclei count came out at 98.8% and the inhibition of aggregation was -4.6% (inactive).

As for `COc1ccc(OC)c(N2Cc3cc(C)c(C)cc3C2)c1`, the nuclei count came out at 79.6% and the inhibition of aggregation is 0.2% (inactive).

Turning to `CC1CCCC(NC(=O)CSc2ncccc2C(=O)O)C1C` (stereo not given), the nuclei count was determined as 117% and the inhibition of aggregation was 7.4% (inactive).

With `O=c1cc(-c2ccccc2)[nH]c2nc3ccccc3n12`, the inhibition of aggregation was 15.1% (inactive) and the nuclei count stood at 99.6%.

With `CCN1CCN(S(=O)(=O)c2ccc(S(=O)(=O)N(CC)Cc3ccccc3)cc2)CC1`, the inhibition of aggregation was -9.2% (inactive) and the nuclei count came out at 104%.

Take `CCOC(=O)C1CCCN(C(=O)c2cc3c(C)nc4ccccc4c3o2)C1` (stereo not given): the inhibition of aggregation is 8.7% (inactive) and the nuclei count was 100%.

Turning to `CCCC(=O)Nc1ccc(NC(=O)c2cccs2)cn1`, the nuclei count stood at 106% and the inhibition of aggregation is 10.4% (inactive).

Another assay can be described thus: endothelial E-selectin expression blockers – imaging, HUVEC, immunofluorescence, MLSMR starter and 10KST1 sets, primary screen (AID 487).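 On inhibition: signal is fraction of cell area covered by stained E-selectin grains.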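 On nuclei count: 100% = median nuclei count of all wells on the same plate.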 Conditions: HUVEC TNFalpha-induced E-selectin immunofluorescence imaging, at 2 µM; inhibition: stronger effect = higher value; nuclei count: measured here: cell number, toxicity.
On to `COCCNc1nc(C(C)(C)C)nc2c1nnn2Cc1ccccc1Cl`, for which the inhibition was 14.6% (inactive) and the nuclei count is 111%.

Consider `CNC(=O)CSc1nnc(-c2cc(C)cc(C)c2)o1`, for which the nuclei count was determined as 124% and the inhibition was -34.6% (inactive).

As for `CC(C(=O)c1ccccc1)n1cnc2ccccc2c1=O` (stereo not given), the nuclei count came to 96.9% and the inhibition was -0.6% (inactive).

In the case of `COC(=O)COc1ccc(C(=O)OC)cc1`, the nuclei count amounted to 102% and the inhibition is -33.2% (inactive).

`CC(C)(C)OC(=O)N1CCN(c2ccc(NC(=O)c3cc4ccccc4oc3=O)cc2)CC1`: the nuclei count stood at 107% and the inhibition is -52.6% (inactive).

For `CCOC(=O)C1=C(Cn2cnc3ccccc32)NC(=O)NC1c1cc(C)ccc1C` (stereo not given), the nuclei count was 104% and the inhibition was 0.3% (inactive).

Regarding `COc1cc(OC)cc(C(=O)NCCN2CCOCC2)c1`, the inhibition is -24.5% (inactive) and the nuclei count came out at 108%.

On to `CC1=C(C(=O)OCCOC(C)C)C(c2cc3c(cc2Br)OCO3)C2=C(CCCC2=O)N1` (stereo not given), for which the nuclei count came to 105% and the inhibition was -37.4% (inactive).

Turning to `Cn1c(=O)c2ccccc2n(Cc2ccccc2F)c1=O`, the inhibition is -51.8% (inactive) and the nuclei count worked out at 73.9%.

Turning to `COc1ccc(-c2noc(CCC(=O)Nc3nc4ccccc4s3)n2)cc1`, the nuclei count was found to be 106% and the inhibition is -35% (inactive).

In the case of `Cc1cc(C)n(Cc2nc3ccccc3n2C)n1`, the inhibition is -24.9% (inactive) and the nuclei count is 119%.

Regarding `COC(=O)c1ccccc1NC(=O)C1CCCCC1C(=O)O` (stereo not given), the inhibition was -39.2% (inactive) and the nuclei count came to 85.6%.

In the case of `COc1ccc(OC)c(NC(=O)CCN2CCN(c3ccccc3F)CC2)c1`, the nuclei count was 101% and the inhibition was -63.8% (inactive).

With `COc1ccc(-c2cn3c(C)c(C(=O)Nc4cc(NC(C)=O)ccc4OC)sc3n2)cc1`, the inhibition is -116% (inactive) and the nuclei count is 118%.

As for `COc1ccc(-n2nnc3c(=O)n(C/C=C/c4ccccc4)cnc32)cc1`, the inhibition is -31.4% (inactive) and the nuclei count was 115%.

`Cc1ccc(S(=O)(=O)N2CCCC2C(=O)n2nc(C)cc2C)cc1` (stereo not given): the inhibition was 46.7% (inactive) and the nuclei count worked out at 93.5%.

With `CCOC(=O)c1cnc(-n2nc(C)cc2C)nc1Nc1ccc(N(C)C)cc1`, the inhibition was -51.8% (inactive) and the nuclei count was determined as 88.2%.

Take `Cc1ccc(S(=O)(=O)N2CCOCC2)cc1C(=O)Nc1ccccn1`: the nuclei count is 111% and the inhibition was -75.1% (inactive).

Turning to `COC(=O)c1ccc(CNC(=O)COc2ccccc2Br)o1`, the nuclei count was 81.7% and the inhibition was 0.2% (inactive).

Consider `Cc1cc2oc(=O)cc(CN3CCCCC3)c2cc1C(C)C`, for which the inhibition is 67.8% (active) and the nuclei count is 56.9%.

`Cc1ccc(N2CC(C(=O)Nc3nnc(C)s3)CC2=O)cc1` (stereo not given): the nuclei count turned out to be 103% and the inhibition is 21.8% (inactive).

For `Cc1ccc(-c2[nH]nc3c2C(c2ccc(OC(=O)N4CCOCC4)cc2)C(C#N)=C(N)O3)cc1` (stereo not given), the inhibition is -39.7% (inactive) and the nuclei count is 104%.

As to `COc1cccc(NC(=O)COc2ccccc2C(N)=O)c1`, the nuclei count was 78% and the inhibition is 14.7% (inactive).

For `CCSc1nc(O)c(CC)c(=O)n1C(C)CC` (stereo not given), the nuclei count came out at 111% and the inhibition is -56.3% (inactive).

For `O=C(NCC(=O)N(CCc1ccccc1)C(C(=O)NC1CCCC1)c1cccnc1)c1ccco1` (stereo not given), the nuclei count stood at 141% and the inhibition was -126% (inactive).

`CCCn1cnc2c(c1=O)c1nc3ccccc3nc1n2Cc1ccccc1OC`: the nuclei count is 130% and the inhibition is -68.4% (inactive).

As for `CCn1nnc(NC(=O)c2cc3ccccc3o2)n1`, the nuclei count came out at 102% and the inhibition was -51% (inactive).

On to `c1ccc(-c2cn3cccnc3n2)cc1`, for which the nuclei count was found to be 123% and the inhibition is -66.8% (inactive).

Turning to `COc1ccccc1-n1cnc(N)c1C(C)=O`, the inhibition is -12.3% (inactive) and the nuclei count came out at 110%.

Take `CCOC(=O)C1CCCN(C(=O)c2ccc3c(=O)n(CCOC)c(=S)[nH]c3c2)C1` (stereo not given): the nuclei count stood at 91.8% and the inhibition is 20.2% (inactive).

In the case of `COc1ccc(C2C(C#N)=C(C)NC3=C2C(=O)CC(C)(C)C3)c(OC)c1` (stereo not given), the inhibition is 31.4% (inactive) and the nuclei count was 96%.

Regarding `O=C(CN1C(=O)NC(Cc2ccccc2)C1=O)Nc1ccccc1` (stereo not given), the inhibition is -32.2% (inactive) and the nuclei count is 111%.

`COC(=O)c1ccccc1NC(=O)Cn1c(-c2nonc2N)nc2ccccc21`: the inhibition is -162% (inactive) and the nuclei count stood at 102%.

Turning to `CCCc1cc(=O)n2[nH]c(-c3ccc(Br)cc3)cc2n1`, the nuclei count came to 119% and the inhibition was -27.5% (inactive).

For `COc1ccc(OC)c(N2Cc3cc(C)c(C)cc3C2)c1`, the inhibition is -8.6% (inactive) and the nuclei count was found to be 86.7%.

For the molecule `CC1CCCC(NC(=O)CSc2ncccc2C(=O)O)C1C` (stereo not given), the nuclei count was 112% and the inhibition was -55.4% (inactive).

For the molecule `O=c1cc(-c2ccccc2)[nH]c2nc3ccccc3n12`, the nuclei count was 96.2% and the inhibition was -4.8% (inactive).

For `CCN1CCN(S(=O)(=O)c2ccc(S(=O)(=O)N(CC)Cc3ccccc3)cc2)CC1`, the nuclei count turned out to be 108% and the inhibition was -27.9% (inactive).

For the molecule `CCOC(=O)C1CCCN(C(=O)c2cc3c(C)nc4ccccc4c3o2)C1` (stereo not given), the inhibition is -91.4% (inactive) and the nuclei count came to 119%.

On to `CCCC(=O)Nc1ccc(NC(=O)c2cccs2)cn1`, for which the nuclei count was found to be 140% and the inhibition is -445% (inactive).
